These results are taken from PubChem BioAssay (NCI).

This is part of a sample that, as a whole, favours compounds with a hit. Of some 83,000 tested, about 20% had one in any assay.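 Note: values are percent growth. 100 is the growth of untreated cells, values between 100 and 0 indicate rising inhibition; between -100 and 0 indicates cell death.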 Unmarked numbers belong to inactive results. Active and inactive are the calls of the source. The calls were made as follows: active = growth percent below 10; inactive = the rest.

Holding throughout (assay): NCI-60 one-dose screen, 48 h (100 = growth as untreated, 0 = no growth, -100 = all killed)
Details in all cases: 10 µM unless noted

In test [1] the test system is HCT-15 colon.
For test [2], the system named is HT29 colon.
Test [3] relates to SNB-19 CNS.
In test [4] the test system is U251 CNS.
Test [5] concerns PC-3 prostate.
Test [6] concerns SK-MEL-5 melanoma.
For test [7], the system named is UACC-62 melanoma.
Test [8] has as its system LOX IMVI melanoma.
Test [9] relates to SK-MEL-28 melanoma.
Test [10] deals with SK-MEL-2 melanoma.
Test [11] relates to EKVX NSCLC.
Test [12] has as its system SN12C renal.
The test system of test [13] is UO-31 renal.
Test [14] has as its system TK-10 renal.
In test [15] the test system is ACHN renal.
Test [16] relates to CAKI-1 renal.
Test [17] relates to A498 renal.
Test [18] has as its system CCRF-CEM leukemia.
Test [19] has as its system MOLT-4 leukemia.

Regarding `CC(C)C(C(=O)NCCN1CCOCC1)N1C(=O)/C(=C/c2ccc(Br)cc2)SC1=S` (stereo not drawn), the growth in [1] was 99.9%; in test [2], 109%; in test [3] it was 92.5%; in test [4], 98%; in [5], 90.1%; in test [6], 98.2%. In addition, the growth in test [7] is 87.8%; in test [8] it was 99%; in test [9], 96.9%; in test [10], 93.9%; in [11] it was 104%; in test [12], 93.8%. Besides, the growth is 84.9% in [13]; 121% in [14]; 101% in test [15]; 97.9% in test [16]; 96.8% in [17]; 97.8% in test [18]. The growth in test [19] is 102%.

For the molecule `Nc1cccc(-c2nc3sccn3c2-c2ccnc(NCCCNS(=O)(=O)c3cccc4ccccc34)n2)c1`, the growth in test [1] is 25.4%; in test [2] it was 20.6%; in test [3], 55.6%; in test [4] it was 49.3%; in test [5], 31.2%; in test [6], 4.1% (active). Moreover, the growth in test [7] was 22.2%; in test [8], 9.92% (active); in test [9] it was 64.5%; in test [10], 36.3%; in test [11] it was 56.7%; in test [12], 39.3%. For the same molecule, the growth was 21.5% in test [13]; 76.5% in [14]; 31.6% in test [15]; 34.9% in [16]; 29.8% in [17]; 16.1% in [18]. Further, the growth in test [19] was 10.3%.

Consider `CC(C)(C)n1cc(-c2ccnc(NCCNS(=O)(=O)c3ccc(F)cc3)c2)c(-c2cccc(O)c2)n1`, for which the growth in test [1] is 8.99% (active); in [2], 15.8%; in test [3] it was 71.3%; in [4], 48.4%; in test [5], 35.5%; in test [6], 19.4%. Besides, the growth in test [7] was 61.8%; in test [8] it was 31.2%; in test [9], 52.4%; in [10] it was 66.5%; in test [11] it was 63%; in test [12], 55.8%. Moreover, the growth in [13] was 53.9%; in [14], 102%; in [15], 63%; in test [16] it was 61.3%; in [17], 56.7%; in test [18], 46.4%. In addition, the growth in test [19] is 35.3%.

As to `CCOC(=O)/C(C#N)=C1/C(=O)Nc2ccccc21`, the growth was 106% in [1]; 112% in test [2]; 104% in [3]; 113% in test [4]; 94.2% in test [5]; 115% in test [6]. Further, the growth was 103% in test [7]; 99% in [8]; 115% in test [9]; 122% in [10]; 117% in test [11]; 96.3% in [12]. Besides, the growth in [13] was 71.1%; in test [14], 130%; in test [15], 102%; in test [16] it was 99.4%; in test [17], 132%; in test [18] it was 67.1%. In test [19], the growth is 138%.

Take `O=C(C1=Cc2cc3ccccc3n2Cc2cnnn21)c1ccccc1`: the growth in test [1] is 38.6%; in [2] it was 7.8% (active); in test [3] it was 32.2%; in test [4], 32.6%; in [5], 47.7%; in test [6], 45.8%. In addition, the growth in test [7] is 44.4%; in [8], 49.8%; in test [9], 64.8%; in test [10], 44.1%; in [11], 82.9%; in test [12], 50.3%. Also, the growth in test [13] is 64.8%; in [14] it was 72.7%; in test [15] it was 74.6%; in test [16], 58%; in [17] it was 71.7%; in [18], 53%. Moreover, the growth in [19] is 42.1%.

As for `CCN1CCN(CC(=O)N2c3cccc4cccc(c34)N(C(=O)CN3CCN(CC)CC3)C2c2cn(-c3ccccc3)nc2-c2cccc([N+](=O)[O-])c2)CC1`, the growth in test [1] is -45.5% (active); in test [2], -41.5% (active); in test [3] it was 8% (active); in test [4], -82.1% (active); in [5], 21.6%; in [6], -92.5% (active). Moreover, the growth in test [7] was -82.4% (active); in test [8], -82.1% (active); in test [9] it was -87.6% (active); in [10], -9.31% (active); in [11] it was 36.5%; in [12] it was -53% (active). The growth in [13] was -26.1% (active); in test [14], -41.4% (active); in test [15], -43.6% (active); in [16], -5.5% (active); in test [17], 74.7%; in test [18], -33.6% (active). Moreover, the growth in [19] is -33.7% (active).

In the case of `Cc1nc2c3c(ncn2n1)Oc1c(c(=O)[nH]c2ccccc12)C3c1ccc(Cl)cc1` (stereo not drawn), the growth in test [1] was 99.6%; in test [2] it was 102%; in test [3], 92%; in [4] it was 94.1%; in test [5] it was 83.4%; in test [6], 94.8%. The growth was 90.6% in test [7]; 91.1% in [8]; 110% in test [9]; 101% in [10]; 86.6% in test [11]; 97% in [12]. In addition, the growth was 64.5% in test [13]; 105% in test [14]; 96.1% in test [15]; 83.8% in [16]; 95.4% in test [17]; 96.5% in test [18]. Besides, in test [19], the growth was 101%.
